Screening data (PubChem)
An excerpt weighted towards active compounds, which were near 12% of everything screened.
JMJD2A Tudor inh: JMJD2A Tudor domain (human) inhibition; O75164; AlphaScreen JMJD2A-Tudor / H3K4me3 peptide binding; Potency, µM (series often up to 114 µM), inactives show top-dose activity change, negative = inhibition, hits mostly inhibitors; actives 4.4% (n = 390,000); also: % is scaled to controls: 0 for no effect and ±100 for the full control effect; nearly all actives have a fitted effect of over 50% in size
BAZ2B block: BAZ2B (human) inhibition; AlphaScreen BAZ2B-H3K14Ac peptide displacement; Potency, µM (highest dose often 114 µM), for the others: at the top dose activity change, negative = inhibition, hits mostly inhibitors; actives 4.4% (n = 360,000); AID 504333; also: % is scaled to controls: 0 for no effect and ±100 for the full control effect; nearly all actives have a fitted effect of over 60% in size
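Inhibition is scored as reduced AlphaScreen emission. The BAZ2B/b-H3(5-23)K14Ac complex (50 nM each) in PBS pH 7.4, 0.01% Tween-20 meets compound (up to 110 uM) for 30 min at RT before bead addition.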
G9a block: G9a (human) methyltransferase inhibition | G9a H3K9 monomethylation, AlphaScreen, 2 h | actives 8.8% (n = 350,000) | AID 504332 | Potency, µM (top dose mostly 102 µM), for inactives: at the highest dose activity, negative = inhibition, most hits filed as inhibitors; also: % is scaled to controls: 0 for no effect and ±100 for the full control effect; nearly all actives have a fitted effect of over 75% in size
Target sequence (Q96KQ7 913-1193 limits assumed): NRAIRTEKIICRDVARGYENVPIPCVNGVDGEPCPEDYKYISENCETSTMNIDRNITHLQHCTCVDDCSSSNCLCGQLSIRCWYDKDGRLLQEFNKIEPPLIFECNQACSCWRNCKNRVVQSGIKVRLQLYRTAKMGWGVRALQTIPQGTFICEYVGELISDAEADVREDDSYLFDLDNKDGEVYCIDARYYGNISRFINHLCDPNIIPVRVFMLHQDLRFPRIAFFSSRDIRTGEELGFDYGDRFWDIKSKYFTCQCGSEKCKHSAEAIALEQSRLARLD
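Methyltransferase reactions run at room temperature for 2 h (20 nM enzyme, 500 nM biotin-H3K9 peptide, 20 uM SAM) after a 15 min compound preincubation; product detected by AlphaScreen beads and anti-H3K9me1 antibody.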
Sfp inh: inhibitors of Bacillus subtilis Sfp phosphopantetheinyl transferase; Q9F4F7; Potency, µM, inactives show largest response in the series, negative = inhibition, usual class: inhibitors; Biochemical Sfp PPTase activity, qHTS; actives 3.5% (n = 310,000); AID 1490;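 also: the enzyme is Sfp with the accession as filed and its product quenches rhodamine fluorescence; 0% = enzyme reaction without inhibitor and -100% = no enzyme wells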
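Buffer: 50 mM Hepes-Na pH 7.6, 10 mM MgCl2, 0.01% Nonidet P-40, 0.01% BSA. Enzyme 15 nM, pre-exposed to compound 15 min; substrates then added and fluorescence change tracked over 30 min.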
HP1b chromo inh: inhibitors of HP1-beta chromodomain binding to methylated histone tails; P83916; actives 0.56% (n = 390,000); Potency, µM (highest dose often 114 µM), inactives show at the highest dose activity change, negative = inhibition, most hits filed as inhibitors; AlphaScreen HP1-beta / biotin-H3K9me3 peptide binding; also: nearly all actives have a fitted effect of over 70% in size
Target sequence (P83916 whole entry, looked up): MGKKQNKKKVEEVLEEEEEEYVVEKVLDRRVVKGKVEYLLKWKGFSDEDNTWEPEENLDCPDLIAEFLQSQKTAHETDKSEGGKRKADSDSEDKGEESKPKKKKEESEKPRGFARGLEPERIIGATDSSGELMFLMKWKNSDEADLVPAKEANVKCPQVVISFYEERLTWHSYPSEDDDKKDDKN
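HP1-beta protein (50 nM final) preincubated 30 min at room temperature with biotinylated H3(1-18)K9me3 peptide (50 nM) in PBS pH 7.4, 0.01% Tween-20, then compound added for 30 min. AlphaScreen streptavidin donor/nickel chelate acceptor beads (10 ug/mL final), 30 min dark, luminescence read.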
PLK1 PBD inh: blocks phosphopeptide binding to human PLK1 polo-box domain | P53350 | Plk1 PBD binding of FITC phosphopeptide, fluorescence polarization | Potency, µM, for inactives: max response, negative = inhibition, usual class: inhibitors | actives 2.8% (n = 360,000) | AID 720504; also: series mostly up to about 57 µM; % is scaled to controls: 0 for no effect and ±100 for the full control effect; nearly all actives have a fitted effect of over 65% in size
* = called active by the depositor; u = inconclusive; x = not tested or not shown; [ ] = another dose, or the depositor's remark. Calls follow the shape of the dose curve; as a rule, active = well fitted curve in the direction sought with a large enough effect; inconclusive = small, poorly fitted or top-dose-only effect, or another doubt; inactive = no such curve, though single readings can be large; an effect the other way counts as inactive or inconclusive. Potency is read from the fitted curve at half-maximal effect.

SMILES | JMJD2A Tudor inh | BAZ2B block | G9a block | Sfp inh | HP1b chromo inh | PLK1 PBD inh
c1ccc(Cn2nnnc2C(c2ccccc2)N2CCN(Cc3ccncc3)CC2)cc1 (stereo not given) | u | x | x | x | 50.0% | x
CN1CCN(c2ncnc3c2c(-c2ccccc2)cn3-c2ccc(F)cc2)CC1 | u | u | 44.7µM* | -11.7% | -16.5% | 0.1%
COc1ccc(-c2nnc(SCc3ccccn3)n2C)cc1 | -10.7%[11.4 µM] | -2.5% | 12.0%[59 µM] | 13.7% | -7.3% | 29.9µM*
O=C(NCCC(F)(F)F)C1Cc2c(-c3ccc(Cl)cc3)ccnc2O1 (stereo not given) | x | x | x | x | x | 0.9%
Cn1c(=O)n(C)c2cc(NS(=O)(=O)c3ccc(C(C)(C)C)cc3)c(NCc3ccccc3)cc21 | 22.4µM* | 39.8µM* | 14.1µM* | x | u | x
Cc1[nH]c2ccccc2c1CC#N | -11.7% | -10.2% | -7.1%[59 µM] | 4.5% | 29.0% | -4.9%
O=C1C[C@@H](O)[C@@H](O)[C@@H]2[C@H]3C(=O)N(c4ccc(F)cc4F)C(=O)[C@@H]3CC[C@H]12 | x | x | x | 5.2% | x | x
Cc1ccc(-c2nc3n(n2)C(c2ccccc2C)C=C(c2ccc(Cl)cc2)N3)cc1 (stereo not given) | u | -17.6% | -15.1%[59 µM] | x | 52.2% | x
COc1ccccc1OCCNC(=O)CSC(=S)N1CCCC1 | -11.0% | -2.0% | 2.7% | x | 13.3% | 0.8%
O=C(NC(=S)N1CCN(C/C=C/c2ccccc2)CC1)c1ccco1 | -20.5% | -34.1% | 44.7µM* | 13.7% | 10.2% | -8.4%
COC(=O)c1c(SCC(=O)Nc2cc(C)cc(C)c2)[nH]c2ccccc2c1=O | -8.9% | 1.5% | 9.9%[59 µM] | x | 41.0% | x
O=C(Oc1ccc(Cl)cc1)c1ccc(N2CCOCC2)c([N+](=O)[O-])c1 | u | u | u | -3.7% | -20.5% | -2.7%
O=C1C(=O)N(C2CCN(C(=O)c3ccccc3Cl)CC2)CCN1Cc1ccc(F)cc1 | -2.9% | 0.1% | 3.6%[59 µM] | x | 5.5% | x
c1ccc(CN2CCC3(CC2)Nc2ccccc2CO3)cc1 | -19.2% | 9.5% | 0.4%[12.7 µM] | 8.2% | 13.5% | -22.8%
O=C(CCN1C(=O)/C(=C/c2ccc(F)cc2)SC1=S)N[C@@H](CO)Cc1ccccc1 | 7.8% | -23.5% | 6.9% | 4.3% | 34.9% | -4.6%
COc1cccc(CNC(=O)CCC2CCCN(C(=O)c3csc(C(C)C)n3)C2)c1 (stereo not given) | -9.9% | 1.4% | 16.6% | 26.0% | 30.7% | -9.8%
CCN1CCN(Cc2ccc(NC(=O)c3ccc(C)c(NC(=O)c4c[nH]c5cc(C(F)(F)F)ccc5c4=O)c3)cc2C(F)(F)F)CC1 | -22.5% | u | u | 79.4µM* | 5.1% | 4.2%
[O-][n+]1cccc2c(Br)cc(Br)c(O)c21 | -27.1% | x | 50.1µM* | -19.8% | 8.1% | u
O=C(NCCCN1CCCC1)C1CCN(C(=O)c2cc3sccc3n2Cc2ccc(F)cc2)CC1 | -18.9% | u | 50.1µM* | -8.2% | 16.3% | -2.2%
Cn1c(SCC(=O)N2CCCCCC2)nc2c(c1=O)SCC2 | -13.5% | -4.5% | -12.3% | -1.5% | 26.1% | -5.4%
O=C(Cc1cccc2ccccc12)Nc1nnc(-c2cccc([N+](=O)[O-])c2)s1 | -13.6% | -9.9% | u | u | 25.7% | -7.1%
CCc1cccc(OCCN2CCCC2)c1 | 31.6µM* | 56.2µM* | u | -26.6% | u | 0.3%
O=C(CCSc1ccccc1)NCCSCc1ccco1 | -19.5%[57.1 µM] | 4.6% | 9.3% | 50.1µM* | 13.1% | -7.0%
COC(=O)c1[nH]c2cccc(OC)c2c1NC(=O)CN1CCN(c2cccc(OC)c2)C(C)C1 (stereo not given) | -27.9% | u | u | u | -6.5% | 2.1%
O=S(=O)(c1ccc(NC(=S)NN=C2CCCCC2)cc1)N1CCOCC1 | 28.2µM* | -22.8% | 6.31µM* | -39.1% | 11.6% | -18.2%
SMILES | JMJD2A Tudor inh | BAZ2B block | G9a block | Sfp inh | HP1b chromo inh | PLK1 PBD inh
CC1=NOC(=O)/C1=C/c1ccc(N(C)C)cc1 | -34.0% | -36.4% | u | 4.0% | 13.8% | u
Cc1[nH]c2ccccc2c1[C@H]1[C@@H](CC#N)C1(C)C | -23.7%[11.4 µM] | u | u | u | u | 29.9µM*
CCC(=O)N1CCCc2cc(S(=O)(=O)N3CCC(C(=O)NCc4ccc(F)cc4)CC3)ccc21 | 56.2µM* | -4.6% | 13.2%[59 µM] | x | -4.5%[57 µM] | x
Cc1ccc(NC(=O)CCCn2c(=O)c3cccn3c3ccccc32)cc1C | -8.9% | 1.5% | 2.3%[59 µM] | x | 36.0% | x
S=C(NCc1ccccc1)N1CCn2cccc2C1c1cccnc1 (stereo not given) | -34.9% | -37.9% | -31.8% | 6.8% | -14.6% | -9.8%
CCC(=S)/C=C1\Sc2ccc3ccccc3c2N1CCCS(=O)(=O)O | x | u | u | 35.5µM* | x | x
O=C(N/N=C\CCc1ccccc1)c1ccco1 | u | -4.8% | 6.8%[59 µM] | 19.4% | u | 15µM*
OC1(c2ccc3ccccc3c2)CCN(Cc2ccccc2)C1 (stereo not given) | -14.4% | 7.5% | -43.6% | 89.1µM* | 31.8% | -3.9%
CCn1c(SCC(=O)NCCc2ccccc2)nc2sc3c(c2c1=O)CCN(C)C3 | -14.1% | 0.1% | u | 4.5% | 16.6% | -7.8%
O=C(Nc1ccncc1)c1ccc(Cl)c(S(=O)(=O)N2CCc3ccccc32)c1 | u | 50.1µM* | u | x | -16.9% | -4.8%
O=C1CC(N2CCC(c3nc4ccccc4[nH]3)CC2)C(=O)N1c1ccccc1F (stereo not given) | -18.9% | -22.2% | 35.5µM* | 8.4% | -4.2% | u
CC(C)CSc1oc(-c2ccco2)nc1S(=O)(=O)c1ccccc1 | 3.5% | -19.6% | 35.5µM* | -6.3% | 63.4% | -17.9%
CN(C)c1ncc2nc(-c3cc(F)cc(F)c3)c(=O)n(Cc3ccc(F)cc3)c2n1 | x | x | 13.7%[0.501 µM] | 19.8% | x | x
Cc1cccn2cc(COc3cccc([N+](=O)[O-])c3)nc12 | -18.9% | -2.6% | -8.7% | -1.0% | 22.3% | -1.1%
CCOC(=O)c1nnsc1Nc1ccc(C)c(C)c1 | 19.6% | 1.4% | 7.08µM* | -26.4% | 71.5% | -2.3%
CCNC(=S)N(Cc1cccs1)Cc1cc2cc(OCC)ccc2[nH]c1=O | -20.4% | 4.0% | 22.0%[59 µM] | -11.9% | 11.8% | -8.3%
Clc1ccc(-n2nnnc2-c2cnc3ccccc3c2-c2ccccc2)cc1 | -30.6% | -20.1% | 14.1µM* | -3.8% | 5.2% | 0.8%
COc1ccc([C@@H]2C[C@H]3[C@@H](CN2S(=O)(=O)c2ccccc2)C(=O)C[C@@H](c2cccc(Cl)c2)N3S(=O)(=O)c2ccc(C)cc2)cc1 | x | x | x | x | x | -1.2%
COc1ccc(CN(C)C(=O)c2cc(S(=O)(=O)N3CCOCC3)ccc2N2CCCC2)cc1 | -16.7% | 13.8% | -1.0%[59 µM] | x | 0.3% | -2.4%
COc1ccc(N2C(=O)c3ccccc3NC2(C)C)cc1 | -9.0% | -14.6% | -9.7%[59 µM] | 21.2% | 22.1% | -21.5%
CC(C)c1nc2sc3c(=O)[nH]cnc3c2c2c1CCCC2 | -16.2% | -2.9% | x | 15.0% | 32.8% | -4.2%
